# Activity calls are given as the source filed them.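 Rule for the calls, unless noted: active = NADPH fluorescence slope more negative than the mean of all samples by about 3 SD, 99.7% confidence; inactive = the rest.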
# Experiments:
# [1] = inhibitors of TNFa-induced NFkB p65 translocation, primary screen, imaging, HUVEC, MLSMR starter and 10KST1 sets (AID 438;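 active = inhibition above 20% together with a positive visual image hit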;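 note: compound added about 3h40 before a 20 min TNFalpha stimulation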;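 for inhibition: signal is the nuclear over cytoplasmic p65 intensity ratio per well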); conditions: HUVEC TNFa-induced p65 nuclear translocation; cell count: measured here: nuclei count (cytotoxicity indicator), at 2.08 µM; inhibition: at 2 µM, stronger effect = higher value, 0% TNFa-plus-vehicle, 100% no-TNFa wells
# [2] = inhibitors of mutant huntingtin aggregation, primary screen, imaging, exon1htt(103Q)mCFP cells, high-content imaging (AID 483;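 active = visual image review flags a hit and inhibition of aggregation exceeds 20%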;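 note: compound exposure lasted 3 days before fixation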;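 for nuclei count: percent of the per-plate median nuclei count of sample wells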); conditions: exon1htt(103Q)mCFP cell line, aggregate imaging, at 2 µM; inhibition of aggregation: stronger effect = higher value; nuclei count: measured here: cell count, toxicity
# [3] = inhibitors of E-selectin induction by TNFa, primary screen, imaging, HUVEC, immunofluorescence, MLSMR starter and 10KST1 sets (AID 487;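 active = visually confirmed hit in the image check and inhibition above 20%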;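 for inhibition: signal is fraction of cell area covered by stained E-selectin grains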;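 for nuclei count: 100% = median nuclei count of all wells on the same plate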); conditions: HUVEC TNFalpha-induced E-selectin immunofluorescence imaging, at 2 µM; inhibition: stronger effect = higher value; nuclei count: measured here: cell number, toxicity
# [4] = target: Voltage-gated potassium channel subunit beta-2 (Rattus norvegicus) (UniProt P62483); experiment: KvBeta enzyme negative modulators, primary screen, biochemical, NADPH fluorescence (AID 622;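 active = fluorescence slope higher than the sample average by over 3 SD, cut at about -0.22 in these data, passing the limit was not always enough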;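 note: slope of raw intensity against log time taken from 70 to 1610 s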); conditions: recombinant KvBeta, 4-cyanobenzaldehyde reduction, at 10 µM, stronger effect = higher value
# Chain of Voltage-gated potassium channel subunit beta-2 (Rattus norvegicus) (P62483 whole entry, looked up): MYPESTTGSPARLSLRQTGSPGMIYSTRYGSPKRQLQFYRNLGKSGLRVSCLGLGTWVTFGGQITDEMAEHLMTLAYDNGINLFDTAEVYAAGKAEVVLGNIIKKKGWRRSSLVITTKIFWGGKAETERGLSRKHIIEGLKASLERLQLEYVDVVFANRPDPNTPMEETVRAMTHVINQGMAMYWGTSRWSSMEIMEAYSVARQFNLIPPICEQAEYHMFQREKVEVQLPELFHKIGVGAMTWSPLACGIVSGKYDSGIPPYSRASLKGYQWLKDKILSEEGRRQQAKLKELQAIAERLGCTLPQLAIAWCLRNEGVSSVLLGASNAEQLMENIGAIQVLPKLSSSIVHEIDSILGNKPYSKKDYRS
# [5] = target: Voltage-gated potassium channel subunit beta-2 (Rattus norvegicus) (UniProt P62483); experiment: KvBeta positive modulators, primary screen, biochemical, NADPH fluorescence (AID 623); conditions: Recombinant KvBeta, NADPH fluorescence decrease slope, 10 min; at 10 µM; stronger effect = lower value;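 note: fluorescence intensity change per second fitted from 20 to 320 s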
# [6] = target: Alpha-2C adrenergic receptor (Homo sapiens) (UniProt P18825); experiment: modulators of alpha2C/GIRK thallium flux, primary screen, cell-based, HEK293 alpha2C/GIRK1/2 (AID 624;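 active = fluorescence slope after compound addition differing from the mean of all screened samples at 99.7% confidence, in either direction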;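 note: slope of fluorescence ratio to pre-addition baseline per second over 15 to 24 s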); conditions: thallium flux BTC fluorescence, at 10 µM, actives lie on both sides
# Chain of Alpha-2C adrenergic receptor (Homo sapiens) (P18825 whole entry, looked up): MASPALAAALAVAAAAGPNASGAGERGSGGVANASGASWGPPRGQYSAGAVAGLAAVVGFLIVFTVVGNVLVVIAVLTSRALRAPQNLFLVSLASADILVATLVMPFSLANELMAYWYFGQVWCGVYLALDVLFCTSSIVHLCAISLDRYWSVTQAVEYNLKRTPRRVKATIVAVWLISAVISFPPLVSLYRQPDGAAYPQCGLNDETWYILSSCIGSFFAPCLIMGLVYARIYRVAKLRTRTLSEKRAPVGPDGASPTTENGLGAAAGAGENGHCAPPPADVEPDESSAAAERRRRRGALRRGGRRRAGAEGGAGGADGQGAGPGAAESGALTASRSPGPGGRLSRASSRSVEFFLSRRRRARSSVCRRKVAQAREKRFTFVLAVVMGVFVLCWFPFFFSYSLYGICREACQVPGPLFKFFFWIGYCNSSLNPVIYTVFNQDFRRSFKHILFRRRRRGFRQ
# [7] = inhibitors of Sendai virus-induced IRF3 signaling, primary screen, TLR/RLR signaling modifier project, cell-based, Sendai virus stimulus, luciferase, 10K MLSCN set (AID 602276;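 active = inhibition at or above 50% at 10 µM; inactive = inhibition below 50%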;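 note: firefly luciferase from ISG56 promoter only with Renilla not read in this screen; 0% = Sendai virus plus DMSO and 100% = medium plus DMSO without virus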); conditions: HEK293 RL24 IRF3 luciferase reporter, at 10 µM, stronger effect = higher value
# [8] = inhibitors of poly I:C-induced TLR3 signaling, primary screen, cell-based, poly I:C stimulus, luciferase, 10K MLSCN set (AID 602277;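 active = inhibition of the reporter signal at or above 50%; inactive = inhibition below 50%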); conditions: HEK293-TLR3 RL24 IRF3 luciferase reporter, at 10 µM, stronger effect = higher value
SMILES,cell count [1],inhibition [1],inhibition of aggregation [2],nuclei count [2] [%],inhibition [3],nuclei count [3] [%],fluorescence slope [4],NADPH fluorescence slope [5],slope [6],inhibition [7],inhibition [8]
O=C(COc1cccc(Oc2ccccc2)c1)Nc1ncccn1,739,3.1% (inactive),12.8% (inactive),103,-25.1% (inactive),111,-0.609 (inactive),-1.1e-05 (inactive),0.00604 (inactive),4.77% (inactive),4.74% (inactive)
O=C(NCCC1=CCCCC1)C1CCN(C(=O)Nc2ccccc2)CC1,206,-6.2% (inactive),-13.3% (inactive),92.3,5.2% (inactive),84.8,-0.439 (inactive),-5.1e-05 (inactive),0.00392 (inactive),2.99% (inactive),21.5% (inactive)
COc1ccccc1C(=O)N1CCN=C1SCc1cccnc1,266,-0.3% (inactive),-22.1% (inactive),103,0.7% (inactive),97.2,-0.595 (inactive),-3.9e-05 (inactive),0.00599 (inactive),-7.45% (inactive),6.88% (inactive)
c1coc(Cn2nnnc2CN2CCN(C3CCCC3)CC2)c1,530,-15.6% (inactive),-2.8% (inactive),96.9,-1.8% (inactive),107,-0.408 (inactive),2.2e-05 (inactive),0.00537 (inactive),-7.52% (inactive),12.8% (inactive)
O=c1[nH]c(N2CCc3ccccc32)nc2c1CCCC2,309,1.1% (inactive),11% (inactive),68.4,14.7% (inactive),82.4,-0.507 (inactive),-4.2e-05 (inactive),0.0041 (inactive),6.82% (inactive),-14.4% (inactive)
O=C(CSc1nnc2c3cc(F)ccc3nc(-c3ccccc3)n12)N1CCOCC1,597,4.9% (inactive),-0.6% (inactive),104,-23.2% (inactive),96.3,-0.37 (inactive),-7.1e-06 (inactive),0.00625 (inactive),-0.506% (inactive),-0.765% (inactive)
Cc1ccc(/C=c2\s/c(=C(/C#N)C(=O)N3CCCC3)n(Cc3ccco3)c2=O)s1,627,2.8% (inactive),-17.3% (inactive),101,-28.1% (inactive),136,-0.59 (inactive),2e-05 (inactive),0.00315 (inactive),16.4% (inactive),-21.1% (inactive)
CCOc1ccc(N2C(=O)CC(N3CC(C)OC(C)C3)C2=O)cc1 (centres undefined),578,-14.1% (inactive),-12% (inactive),104,3.9% (inactive),128,-0.357 (inactive),5.9e-06 (inactive),0.00636 (inactive),9.5% (inactive),25.7% (inactive)
Cc1cccc2cc(CN(CCN3CCCC3)C(=O)NC3CCCCC3)c(=O)[nH]c12,641,-7.5% (inactive),-0.1% (inactive),84.8,-7.3% (inactive),97,-0.428 (inactive),1e-05 (inactive),0.00641 (inactive),12.6% (inactive),38.4% (inactive)
Cc1ccc(-c2noc(CCC(=O)NCC3CCN(Cc4cccc(C)c4)CC3)n2)cc1,400,1.5% (inactive),7.8% (inactive),88.4,17% (inactive),89.5,-0.401 (inactive),-4.7e-05 (inactive),0.0033 (inactive),25.8% (inactive),28.9% (inactive)
Cn1c2c(c(=O)n(C)c1=O)C(c1cccc(Br)c1)C1C(=O)c3ccccc3C1=N2 (centres undefined),720,-5.8% (inactive),2.7% (inactive),110,3.3% (inactive),109,-0.585 (inactive),-6.2e-05 (inactive),0.00438 (inactive),8.12% (inactive),12.5% (inactive)
Cc1c(C(=O)Nc2ccncc2)oc2c1C(=O)CC(C)(C)C2,254,9.6% (inactive),18.9% (inactive),85.4,-44.5% (inactive),97.2,-0.408 (inactive),-2.8e-05 (inactive),0.00527 (inactive),7.94% (inactive),-3.33% (inactive)
c1coc(-c2nnc(NC3=NCCC3)o2)c1,527,-5.3% (inactive),6.6% (inactive),98.8,-80.8% (inactive),162,-0.526 (inactive),2.5e-05 (inactive),0.0054 (inactive),-15.4% (inactive),-42.4% (inactive)
OC(COc1ccc2ccccc2c1)CN1CCOCC1 (centres undefined),780,4.7% (inactive),3.4% (inactive),83,-44.7% (inactive),95.6,-0.441 (inactive),-8.9e-05 (inactive),0.00562 (inactive),3.23% (inactive),11.9% (inactive)

# Source: PubChem BioAssay
